A number with no mark means an inactive call.
How the values were obtained:
Assay in all cases: log2 ratio of Biotin-Ahx-Ub-VS probe labelling (fragment/DMSO); higher = less target engagement (more negative = stronger competition), active = hit call of the paper (q ≤ 0.05, log2 ratio ≤ -1)
Conditions in all cases: compound concentration: 200 uM; treatment time: 3 h
USP19 = molecular target: T1, USP19 (UniProt O94966)
T1 sequence (whole entry): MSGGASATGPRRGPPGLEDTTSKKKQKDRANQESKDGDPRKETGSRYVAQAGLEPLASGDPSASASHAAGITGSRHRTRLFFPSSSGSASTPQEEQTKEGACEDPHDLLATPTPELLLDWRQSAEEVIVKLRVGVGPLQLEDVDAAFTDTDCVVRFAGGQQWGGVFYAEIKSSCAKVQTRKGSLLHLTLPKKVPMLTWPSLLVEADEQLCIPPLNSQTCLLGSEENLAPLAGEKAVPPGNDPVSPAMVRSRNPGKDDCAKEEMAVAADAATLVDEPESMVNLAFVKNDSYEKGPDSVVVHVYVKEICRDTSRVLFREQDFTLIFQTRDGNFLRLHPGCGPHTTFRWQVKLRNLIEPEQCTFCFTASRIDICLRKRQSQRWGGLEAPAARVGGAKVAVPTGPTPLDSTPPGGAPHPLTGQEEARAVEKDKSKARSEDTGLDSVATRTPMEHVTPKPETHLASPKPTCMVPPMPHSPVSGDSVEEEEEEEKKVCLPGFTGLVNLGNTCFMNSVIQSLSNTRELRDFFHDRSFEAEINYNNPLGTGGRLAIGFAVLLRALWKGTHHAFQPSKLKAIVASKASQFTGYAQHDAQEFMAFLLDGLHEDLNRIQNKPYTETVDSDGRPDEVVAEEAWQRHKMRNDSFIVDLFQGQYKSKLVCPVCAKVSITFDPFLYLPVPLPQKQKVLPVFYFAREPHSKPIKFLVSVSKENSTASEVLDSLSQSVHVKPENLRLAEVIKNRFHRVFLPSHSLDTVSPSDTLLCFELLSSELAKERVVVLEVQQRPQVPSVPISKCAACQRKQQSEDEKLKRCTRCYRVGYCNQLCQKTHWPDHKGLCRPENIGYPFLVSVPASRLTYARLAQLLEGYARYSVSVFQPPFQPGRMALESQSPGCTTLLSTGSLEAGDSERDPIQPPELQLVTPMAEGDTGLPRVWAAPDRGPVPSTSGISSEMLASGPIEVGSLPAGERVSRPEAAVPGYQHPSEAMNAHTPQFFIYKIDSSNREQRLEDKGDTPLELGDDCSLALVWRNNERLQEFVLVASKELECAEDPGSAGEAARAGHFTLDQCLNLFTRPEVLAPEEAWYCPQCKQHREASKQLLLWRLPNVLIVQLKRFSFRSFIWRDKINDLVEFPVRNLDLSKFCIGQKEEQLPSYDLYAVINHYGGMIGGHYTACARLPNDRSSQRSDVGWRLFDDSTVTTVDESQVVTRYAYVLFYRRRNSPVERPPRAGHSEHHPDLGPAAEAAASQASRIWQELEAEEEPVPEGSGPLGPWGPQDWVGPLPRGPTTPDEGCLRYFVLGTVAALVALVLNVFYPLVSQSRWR
In short: (§1)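 Each value is an average log2 ratio of fragment to vehicle, tested by unpaired t-test. The underlying Spectronaut label-free quantities were global-median-normalised, and only proteins with ≥2 unique peptides were included. Triplicate HEK293T lysate samples (495 µg) were exposed to fragment at 200 µM or vehicle for 3 h, then to Biotin-Ahx-Ub-VS at 0.5 µM final for 1 h, before NeutrAvidin enrichment of labelled DUBs, LysC and trypsin digestion, and diaPASEF LC-MS/MS.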

USP24 = USP24 (UniProt Q9UPU5)
In short: as §1

USP25 = molecular target: T2, USP25 (UniProt Q9UHP3)
T2 sequence (whole entry): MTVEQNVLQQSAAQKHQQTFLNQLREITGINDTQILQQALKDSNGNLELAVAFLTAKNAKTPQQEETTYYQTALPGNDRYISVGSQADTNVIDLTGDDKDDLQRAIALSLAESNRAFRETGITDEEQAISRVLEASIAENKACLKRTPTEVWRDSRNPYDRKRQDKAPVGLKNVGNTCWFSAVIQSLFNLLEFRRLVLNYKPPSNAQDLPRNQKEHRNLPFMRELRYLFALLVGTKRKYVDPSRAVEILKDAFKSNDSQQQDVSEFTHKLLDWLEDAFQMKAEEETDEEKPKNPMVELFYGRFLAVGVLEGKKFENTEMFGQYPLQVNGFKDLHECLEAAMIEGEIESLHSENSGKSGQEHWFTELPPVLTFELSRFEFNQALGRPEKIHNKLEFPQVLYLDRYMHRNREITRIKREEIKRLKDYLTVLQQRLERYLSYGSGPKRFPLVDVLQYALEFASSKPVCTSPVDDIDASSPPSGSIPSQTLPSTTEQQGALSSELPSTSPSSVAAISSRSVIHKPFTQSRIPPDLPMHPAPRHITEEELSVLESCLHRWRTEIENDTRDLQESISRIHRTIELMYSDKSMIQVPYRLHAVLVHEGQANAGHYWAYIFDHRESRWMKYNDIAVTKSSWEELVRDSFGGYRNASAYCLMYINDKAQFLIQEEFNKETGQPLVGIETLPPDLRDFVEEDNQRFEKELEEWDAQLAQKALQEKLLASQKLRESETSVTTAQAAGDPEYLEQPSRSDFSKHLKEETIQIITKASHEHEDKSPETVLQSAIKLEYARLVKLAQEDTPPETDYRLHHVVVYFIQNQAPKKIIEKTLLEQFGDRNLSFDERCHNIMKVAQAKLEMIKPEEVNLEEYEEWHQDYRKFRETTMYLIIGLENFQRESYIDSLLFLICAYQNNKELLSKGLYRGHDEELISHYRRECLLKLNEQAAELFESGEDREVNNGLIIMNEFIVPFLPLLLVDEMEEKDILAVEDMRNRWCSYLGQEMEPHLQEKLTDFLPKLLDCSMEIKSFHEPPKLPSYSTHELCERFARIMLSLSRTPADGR
In short: as §1

USP28 = molecular target: T3, USP28 (UniProt Q96RU2)
T3 sequence (whole entry): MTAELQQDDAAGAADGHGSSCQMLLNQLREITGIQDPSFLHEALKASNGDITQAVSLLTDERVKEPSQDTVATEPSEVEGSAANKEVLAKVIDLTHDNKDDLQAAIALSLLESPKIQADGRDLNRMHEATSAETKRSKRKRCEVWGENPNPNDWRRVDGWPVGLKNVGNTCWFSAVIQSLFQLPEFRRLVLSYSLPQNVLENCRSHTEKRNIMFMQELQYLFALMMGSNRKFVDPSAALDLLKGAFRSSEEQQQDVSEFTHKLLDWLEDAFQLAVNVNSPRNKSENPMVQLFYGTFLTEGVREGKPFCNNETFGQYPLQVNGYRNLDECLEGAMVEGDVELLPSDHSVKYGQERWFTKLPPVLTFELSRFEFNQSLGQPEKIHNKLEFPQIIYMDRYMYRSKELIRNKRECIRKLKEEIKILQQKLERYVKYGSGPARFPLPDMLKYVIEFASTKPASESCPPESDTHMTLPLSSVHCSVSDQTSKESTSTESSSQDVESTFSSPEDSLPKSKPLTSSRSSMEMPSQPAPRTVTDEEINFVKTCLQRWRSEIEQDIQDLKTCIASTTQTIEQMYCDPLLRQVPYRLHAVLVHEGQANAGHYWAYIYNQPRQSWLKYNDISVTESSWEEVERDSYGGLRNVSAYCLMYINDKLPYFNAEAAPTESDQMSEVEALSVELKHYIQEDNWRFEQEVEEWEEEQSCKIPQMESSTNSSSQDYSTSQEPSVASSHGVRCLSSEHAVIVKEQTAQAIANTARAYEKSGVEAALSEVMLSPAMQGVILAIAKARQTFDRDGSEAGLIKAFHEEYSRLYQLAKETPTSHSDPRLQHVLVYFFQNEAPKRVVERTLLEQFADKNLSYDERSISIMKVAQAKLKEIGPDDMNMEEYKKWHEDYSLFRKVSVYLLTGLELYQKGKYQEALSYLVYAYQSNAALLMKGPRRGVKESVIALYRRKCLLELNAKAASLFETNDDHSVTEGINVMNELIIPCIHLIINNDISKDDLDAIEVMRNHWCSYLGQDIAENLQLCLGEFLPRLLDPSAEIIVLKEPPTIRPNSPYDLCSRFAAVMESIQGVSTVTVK
In short: as §1

USP24, sequence (Q9UPU5 whole entry): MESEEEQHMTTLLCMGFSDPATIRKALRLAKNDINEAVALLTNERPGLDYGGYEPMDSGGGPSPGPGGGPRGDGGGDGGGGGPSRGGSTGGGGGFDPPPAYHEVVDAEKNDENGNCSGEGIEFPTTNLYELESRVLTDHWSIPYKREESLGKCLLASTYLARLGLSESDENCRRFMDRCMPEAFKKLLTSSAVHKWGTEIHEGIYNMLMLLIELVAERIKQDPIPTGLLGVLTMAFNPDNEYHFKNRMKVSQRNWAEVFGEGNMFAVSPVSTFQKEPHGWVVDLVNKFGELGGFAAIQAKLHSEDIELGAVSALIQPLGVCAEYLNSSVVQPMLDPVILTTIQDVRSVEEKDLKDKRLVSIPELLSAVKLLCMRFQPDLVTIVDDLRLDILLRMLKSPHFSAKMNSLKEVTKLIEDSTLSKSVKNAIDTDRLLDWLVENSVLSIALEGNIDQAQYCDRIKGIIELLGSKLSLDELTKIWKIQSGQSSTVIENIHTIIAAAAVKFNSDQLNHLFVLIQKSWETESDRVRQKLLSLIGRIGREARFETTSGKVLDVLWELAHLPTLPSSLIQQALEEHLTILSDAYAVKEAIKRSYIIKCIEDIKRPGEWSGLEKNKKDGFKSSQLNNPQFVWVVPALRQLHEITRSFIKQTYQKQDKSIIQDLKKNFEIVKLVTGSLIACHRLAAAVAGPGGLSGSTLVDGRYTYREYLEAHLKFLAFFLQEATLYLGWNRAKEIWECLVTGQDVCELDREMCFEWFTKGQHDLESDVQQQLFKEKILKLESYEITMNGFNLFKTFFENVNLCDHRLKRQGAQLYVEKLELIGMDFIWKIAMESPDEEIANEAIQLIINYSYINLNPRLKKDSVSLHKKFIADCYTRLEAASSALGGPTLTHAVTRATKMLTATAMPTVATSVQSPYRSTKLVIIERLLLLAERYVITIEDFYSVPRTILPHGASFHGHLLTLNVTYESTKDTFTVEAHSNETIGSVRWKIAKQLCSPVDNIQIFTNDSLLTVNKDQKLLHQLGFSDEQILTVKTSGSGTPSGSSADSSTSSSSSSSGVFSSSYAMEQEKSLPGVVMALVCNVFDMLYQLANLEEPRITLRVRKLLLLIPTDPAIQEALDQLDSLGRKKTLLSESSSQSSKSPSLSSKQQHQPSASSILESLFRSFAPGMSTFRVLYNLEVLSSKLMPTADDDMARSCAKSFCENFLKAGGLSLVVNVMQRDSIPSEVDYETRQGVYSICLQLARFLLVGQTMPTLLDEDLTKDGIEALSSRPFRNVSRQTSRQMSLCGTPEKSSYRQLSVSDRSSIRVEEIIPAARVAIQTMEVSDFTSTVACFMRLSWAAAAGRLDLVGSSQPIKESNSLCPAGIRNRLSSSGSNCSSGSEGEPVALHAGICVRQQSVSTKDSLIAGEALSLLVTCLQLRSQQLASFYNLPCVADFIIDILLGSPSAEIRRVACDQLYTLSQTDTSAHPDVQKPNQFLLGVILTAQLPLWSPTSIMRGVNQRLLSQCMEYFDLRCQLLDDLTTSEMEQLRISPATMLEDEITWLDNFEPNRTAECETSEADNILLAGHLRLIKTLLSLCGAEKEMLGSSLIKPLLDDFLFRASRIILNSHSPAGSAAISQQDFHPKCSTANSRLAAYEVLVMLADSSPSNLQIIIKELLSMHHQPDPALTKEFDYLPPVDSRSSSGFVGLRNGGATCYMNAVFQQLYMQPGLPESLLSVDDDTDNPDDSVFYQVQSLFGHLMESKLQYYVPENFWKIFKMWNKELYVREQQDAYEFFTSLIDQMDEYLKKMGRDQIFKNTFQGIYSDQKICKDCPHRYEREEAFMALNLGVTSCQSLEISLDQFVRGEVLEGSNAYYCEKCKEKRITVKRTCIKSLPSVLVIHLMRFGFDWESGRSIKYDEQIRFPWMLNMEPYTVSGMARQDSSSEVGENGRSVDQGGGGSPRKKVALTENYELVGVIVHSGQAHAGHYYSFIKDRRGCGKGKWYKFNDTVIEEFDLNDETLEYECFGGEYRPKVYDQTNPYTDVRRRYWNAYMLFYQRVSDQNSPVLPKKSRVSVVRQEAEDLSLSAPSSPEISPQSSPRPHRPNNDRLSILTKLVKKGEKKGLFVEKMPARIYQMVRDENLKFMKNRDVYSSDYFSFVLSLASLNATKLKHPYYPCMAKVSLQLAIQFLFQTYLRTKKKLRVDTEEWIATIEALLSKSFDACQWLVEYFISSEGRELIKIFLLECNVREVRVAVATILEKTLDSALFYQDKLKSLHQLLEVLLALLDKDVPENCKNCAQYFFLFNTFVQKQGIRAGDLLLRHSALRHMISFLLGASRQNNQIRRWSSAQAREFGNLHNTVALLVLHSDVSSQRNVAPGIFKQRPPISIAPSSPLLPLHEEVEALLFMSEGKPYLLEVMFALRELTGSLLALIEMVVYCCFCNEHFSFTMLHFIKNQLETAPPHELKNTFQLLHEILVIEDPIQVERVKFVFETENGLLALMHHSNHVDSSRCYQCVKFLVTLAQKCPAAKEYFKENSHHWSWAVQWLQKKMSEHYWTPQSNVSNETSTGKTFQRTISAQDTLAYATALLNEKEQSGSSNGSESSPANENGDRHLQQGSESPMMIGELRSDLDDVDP

O=C(CCl)Nc1ccc(Cl)c(F)c1
log2 ratio of Biotin-Ahx-Ub-VS probe labelling (USP19): -0.486
log2 ratio of Biotin-Ahx-Ub-VS probe labelling (USP24): -1.66 (active)
log2 ratio of Biotin-Ahx-Ub-VS probe labelling (USP25): -1.62 (active)
log2 ratio of Biotin-Ahx-Ub-VS probe labelling (USP28): -1.53 (active)

Reference: the supplement of paper PMC11732987, “Enantioselective OTUD7B fragment discovery through chemoproteomics screening and high-throughput optimisation” (Communications Chemistry, 2025)
